# Measurements as given in PubChem BioAssay.
# For some assays here: Potency and affinity values are given separately. The source made the active and inactive calls.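 Rule for the calls, unless noted: active = thallium flux through the channel raised or lowered by more than 3 SD from vehicle-only wells, actives on both sides; inactive = the rest.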
# Columns and labels:
# [1] = signal quenchers or enhancers, Cy5 substrate/SSB – biochemical, NIH Clinical Collection, E. coli SSB, artefact control for HCV NS3 helicase inhibitor project (AID 743268; call rule not given here); conditions: Cy5-oligo bound E. coli SSB, fluorescence interference
# [2] = tested on: Hepatitis C virus NS3 helicase; assay: blockers of NS3h binding to DNA – biochemical, fluorescence polarization, NIH Clinical Collection, primary screen (AID 743270; call rule not given here); conditions: NS3 helicase binding to Cy5-dT15 DNA, stronger effect = higher value, concentration not given here
# [3] = target: Single-stranded DNA-binding protein (Escherichia coli (strain K12)) (UniProt P0AGE0); assay: SSB-ssDNA binding inhibitors – biochemical, fluorescence polarization, NIH Clinical Collection, counter-screen for HCV NS3 helicase inhibitor project (AID 743271; in the data active = inhibition above about 28%); conditions: E. coli SSB-DNA binding, stronger effect = higher value, concentration not given here
# [4] = compounds distorting NS3 helicase fluorescence signal – biochemical, NIH Clinical Collection, artefact control for HCV NS3 helicase inhibitor project (AID 743272; call rule not given here;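 note: HCV NS3 helicase with a Cy5 labelled single stranded DNA probe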); conditions: fluorescence interference counterscreen, HCV NS3 helicase assay; stronger effect = lower value
# [5] = chitosan synthesis blockers in C. neoformans – flow cytometry, Cibacron Brilliant Red staining (AID 1347148; call rule not given here;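 note: compound exposure lasted three days at 37 degrees C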); conditions: Cryptococcus neoformans chitosan, stronger effect = lower value; at 10 µM unless noted
# [6] = restoration of touch response, mutant HTT neurons – whole organism, C. elegans mechanosensory neurons, N-terminal huntingtin (AID 1599); conditions: C. elegans polyQ-huntingtin mechanosensory neurons, stronger effect = higher value
# [7] = modulation of C. elegans fzo-1 (AID 1259413; call rule not given here;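 note: fzo-1 mutant C. elegans worms in liquid wells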); conditions: C. elegans fzo-1 modulator screen, mean read-out; stronger effect = higher value
# F380Y = assay: BK channel mutant inhibitors and activators – cell-based, U2OS BacMam, thallium flux, beta subunits, selectivity assay, profiling panel (AID 1259406); conditions: U2OS BacMam BK variants, at 30 µM;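 note: initial slope of Thallos dye fluorescence rise after thallium is added; log ratio against the mean of 0.3% DMSO vehicle wells on the same plate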
# F380Y/beta1 = assay: as above; conditions: U2OS BacMam BK variants, at 30 µM
# F380Y/beta2Delta = assay: as above; conditions: U2OS BacMam BK variants, at 30 µM
# F380Y/beta4 = assay: as above; conditions: U2OS BacMam BK variants, at 30 µM
# [8] = target: Calcium-activated potassium channel subunit alpha-1 (Homo sapiens) + Leucine-rich repeat-containing protein 26 (Homo sapiens) (UniProt Q12791+Q2I0M4); assay: as above; conditions: U2OS BacMam BK variants, F380Y/Slo1WT/gamma1, at 30 µM
# Sequence of Calcium-activated potassium channel subunit alpha-1 (Homo sapiens) + Leucine-rich repeat-containing protein 26 (Homo sapiens) (Q2I0M4 whole entry, looked up, one chain of several): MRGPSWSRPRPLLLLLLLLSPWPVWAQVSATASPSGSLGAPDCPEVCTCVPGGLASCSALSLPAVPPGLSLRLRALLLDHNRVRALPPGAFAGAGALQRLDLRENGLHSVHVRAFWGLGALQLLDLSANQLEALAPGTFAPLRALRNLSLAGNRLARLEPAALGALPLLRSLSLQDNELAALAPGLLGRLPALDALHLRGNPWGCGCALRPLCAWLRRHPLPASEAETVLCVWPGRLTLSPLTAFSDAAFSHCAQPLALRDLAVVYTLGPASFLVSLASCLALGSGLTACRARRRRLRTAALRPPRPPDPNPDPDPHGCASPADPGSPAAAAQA
# R275C = assay: as above; conditions: U2OS BacMam BK variants, at 30 µM
# R275C/beta1 = assay: as above; conditions: U2OS BacMam BK variants, at 30 µM
# R275C/beta2Delta = assay: as above; conditions: U2OS BacMam BK variants, at 30 µM
# R275C/beta4 = assay: as above; conditions: U2OS BacMam BK variants, at 30 µM
# R275C/Slo1WT/beta2 = assay: as above; conditions: U2OS BacMam BK variants, at 30 µM
# [9] = target: Calcium-dependent protein kinase 1 (Plasmodium falciparum (isolate 3D7)) (UniProt P62344); assay: PfCDPK1 kinase inhibitors, biochemical, TCAMS library (AID 1159585; cut-off not given, nearly all actives have IC50 up to about 0.98 µM;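 note: inhibitors leave more ATP so luminescence rises with inhibition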); conditions: recombinant PfCDPK1, Kinase-Glo ATP depletion luminescence
# Sequence of Calcium-dependent protein kinase 1 (Plasmodium falciparum (isolate 3D7)) (P62344 whole entry, looked up): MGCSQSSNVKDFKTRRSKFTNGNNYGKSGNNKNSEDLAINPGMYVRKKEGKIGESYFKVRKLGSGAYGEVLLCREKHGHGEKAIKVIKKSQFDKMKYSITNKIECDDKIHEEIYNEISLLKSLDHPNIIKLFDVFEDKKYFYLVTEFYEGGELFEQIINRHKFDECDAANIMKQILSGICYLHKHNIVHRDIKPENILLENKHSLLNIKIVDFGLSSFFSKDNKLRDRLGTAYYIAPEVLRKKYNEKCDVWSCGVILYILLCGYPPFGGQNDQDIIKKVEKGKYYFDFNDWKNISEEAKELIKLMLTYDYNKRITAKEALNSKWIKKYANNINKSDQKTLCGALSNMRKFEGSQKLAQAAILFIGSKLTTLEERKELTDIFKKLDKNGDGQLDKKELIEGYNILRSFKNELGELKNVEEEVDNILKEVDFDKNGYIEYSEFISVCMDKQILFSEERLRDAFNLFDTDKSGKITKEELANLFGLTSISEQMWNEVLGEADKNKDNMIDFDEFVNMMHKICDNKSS
# [10] = target: Plasmodium falciparum protein kinase 6 (PK6, PF3D7_1337100) (UniProt Q8IDW1); assay: PfPK6 kinase inhibitors, biochemical, TCAMS library (AID 1159586; call rule not given here); conditions: recombinant PfPK6, Kinase-Glo ATP depletion luminescence
# Sequence of Plasmodium falciparum protein kinase 6 (PK6, PF3D7_1337100) (Q8IDW1 1-305): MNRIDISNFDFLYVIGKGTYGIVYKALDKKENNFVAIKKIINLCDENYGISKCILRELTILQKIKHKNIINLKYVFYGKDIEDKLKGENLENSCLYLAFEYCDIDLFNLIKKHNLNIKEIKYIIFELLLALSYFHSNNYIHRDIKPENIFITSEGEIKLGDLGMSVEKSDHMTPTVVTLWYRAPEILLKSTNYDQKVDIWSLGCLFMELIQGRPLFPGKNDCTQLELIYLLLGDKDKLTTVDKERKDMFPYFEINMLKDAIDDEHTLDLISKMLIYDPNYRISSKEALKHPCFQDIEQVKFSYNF
# [11] = tested on: Neuropilin-2 / VEGF-C interaction (human); assay: small molecules blocking Neuropilin-2/VEGF-C interaction – biochemical, microplate binding format, z-score (AID 743281; call rule not given here); conditions: microplate NRP2/VEGF-C binding assay; stronger effect = lower value
structure (smiles),measurement,setting,value
C[C@]12CC[C@H](O)CC1=CC[C@@H]1[C@@H]2CC[C@]2(C)C(=O)CC[C@@H]12,fluorescence ratio,[1],0.94 (inactive)
same,inhibition,[2],0.66% (inactive)
same,inhibition,[3],-2.76% (inactive)
same,fluorescence ratio,[4],0.97 (inactive)
c1ccc(C2CC2)c(OCC2=NCCN2)c1,fold fluorescence,[5],4.38 [at 231.2 µM] (inactive)
CCCCC/C=C\C/C=C\C/C=C\C/C=C\CCCC(=O)NCC(=O)O,fold fluorescence,[5],3.73 (inactive)
CN(C)C(=S)SSC(=S)N(C)C,rescue above control,[6],2.19
Clc1ccc(COC(Cn2ccnc2)c2ccc(Cl)cc2Cl)c(Cl)c1 (stereo unspecified),rescue above control,[6],0
same,fluorescence ratio,[1],0.96 (inactive)
same,inhibition,[2],6.82% (inactive)
same,inhibition,[3],4.86% (inactive)
same,fluorescence ratio,[4],0.93 (inactive)
same,mean signal,[7],182 (inactive)
same,log fold change Tl+ flux,F380Y,-0.0473 (inactive)
same,log fold change Tl+ flux,F380Y/beta1,-0.101 (inactive)
same,log fold change Tl+ flux,F380Y/beta2Delta,-0.0262 (inactive)
same,log fold change Tl+ flux,F380Y/beta4,-0.445 (active)
same,log fold change Tl+ flux,[8],0.0222 (inactive)
same,log fold change Tl+ flux,R275C,-0.0411 (inactive)
same,log fold change Tl+ flux,R275C/beta1,0.0424 (inactive)
same,log fold change Tl+ flux,R275C/beta2Delta,-0.0245 (inactive)
same,log fold change Tl+ flux,R275C/beta4,0.0768 (inactive)
same,log fold change Tl+ flux,R275C/Slo1WT/beta2,0.0237 (inactive)
CC[C@H]1CN2CC[C@H]1C[C@@H]2[C@@H](O)c1ccnc2ccc(OC)cc12,outcome,[9],inactive
same,outcome,[10],inactive
FC(F)(F)c1cccc(N2CCNCC2)c1,rescue above control,[6],0
same,fluorescence ratio,[1],1.01 (inactive)
same,inhibition,[2],-2.77% (inactive)
same,inhibition,[3],-3.95% (inactive)
same,fluorescence ratio,[4],0.93 (inactive)
same,z-score,[11],-0.497 (inactive)
same,mean signal,[7],282 (inactive)
same,log fold change Tl+ flux,F380Y,-0.0132 (inactive)
same,log fold change Tl+ flux,F380Y/beta2Delta,0.0279 (inactive)
same,log fold change Tl+ flux,[8],-0.00699 (inactive)
same,log fold change Tl+ flux,R275C,0.0139 (inactive)
same,log fold change Tl+ flux,R275C/beta1,0.0717 (inactive)
same,log fold change Tl+ flux,R275C/beta2Delta,0.00655 (inactive)
c1ccc2c3c([nH]c2c1)CNCC3,fluorescence ratio,[1],0.93 (inactive)
same,inhibition,[2],0.66% (inactive)
same,inhibition,[3],5.12% (inactive)
same,fluorescence ratio,[4],0.91 (inactive)
same,z-score,[11],-0.415 (inactive)
same,mean signal,[7],258 (inactive)
same,log fold change Tl+ flux,F380Y,-0.00245 (inactive)
same,log fold change Tl+ flux,F380Y/beta1,-0.00595 (inactive)
same,log fold change Tl+ flux,F380Y/beta2Delta,-0.0184 (inactive)
same,log fold change Tl+ flux,F380Y/beta4,-0.0163 (inactive)
same,log fold change Tl+ flux,[8],0.00353 (inactive)
same,log fold change Tl+ flux,R275C,0.0253 (inactive)
same,log fold change Tl+ flux,R275C/beta1,-0.0273 (inactive)
same,log fold change Tl+ flux,R275C/beta2Delta,-0.0332 (inactive)
same,log fold change Tl+ flux,R275C/beta4,-0.016 (inactive)
same,log fold change Tl+ flux,R275C/Slo1WT/beta2,-0.0345 (inactive)
C=C[C@H]1CN2CC[C@H]1C[C@H]2[C@H](O)c1ccnc2ccccc12,rescue above control,[6],0.34
same,outcome,[9],inactive
same,outcome,[10],inactive
COc1ccc2[nH]cc(CCN)c2c1,fluorescence ratio,[1],0.98 (inactive)
same,inhibition,[2],-1.09% (inactive)
same,inhibition,[3],3.54% (inactive)
same,fluorescence ratio,[4],0.97 (inactive)
same,z-score,[11],0.413 (inactive)
same,mean signal,[7],258 (inactive)
same,log fold change Tl+ flux,F380Y,0.0218 (inactive)
same,log fold change Tl+ flux,F380Y/beta1,0.0119 (inactive)
same,log fold change Tl+ flux,F380Y/beta2Delta,-0.052 (inactive)
same,log fold change Tl+ flux,F380Y/beta4,-0.0167 (inactive)
same,log fold change Tl+ flux,[8],-0.0293 (inactive)
same,log fold change Tl+ flux,R275C,-0.061 (inactive)
same,log fold change Tl+ flux,R275C/beta1,-0.0101 (inactive)
same,log fold change Tl+ flux,R275C/beta2Delta,-0.00391 (inactive)
same,log fold change Tl+ flux,R275C/beta4,0.0135 (inactive)
same,log fold change Tl+ flux,R275C/Slo1WT/beta2,0.00615 (inactive)
NC(=O)CS(=O)C(c1ccccc1)c1ccccc1 (stereo unspecified),fluorescence ratio,[1],1 (inactive)
same,inhibition,[2],0.4% (inactive)
same,inhibition,[3],-3.18% (inactive)
same,fluorescence ratio,[4],0.98 (inactive)
same,z-score,[11],0.787 (inactive)
same,mean signal,[7],263 (inactive)
same,log fold change Tl+ flux,F380Y,-0.0264 (inactive)
same,log fold change Tl+ flux,F380Y/beta1,0.0487 (inactive)
same,log fold change Tl+ flux,F380Y/beta2Delta,0.0296 (inactive)
same,log fold change Tl+ flux,F380Y/beta4,0.00509 (inactive)
same,log fold change Tl+ flux,[8],-0.00311 (inactive)
same,log fold change Tl+ flux,R275C,-0.0429 (inactive)
same,log fold change Tl+ flux,R275C/beta1,0.0162 (inactive)
same,log fold change Tl+ flux,R275C/beta2Delta,0.0129 (inactive)
same,log fold change Tl+ flux,R275C/beta4,0.0208 (inactive)
same,log fold change Tl+ flux,R275C/Slo1WT/beta2,0.0297 (inactive)
CC[C@@]1(O)C(=O)OCc2c1cc1n(c2=O)Cc2cc3ccccc3nc2-1,rescue above control,[6],0
same,fold fluorescence,[5],6.75 [at 143.5 µM] (inactive)
O=C1CC[C@@]2(O)[C@H]3Cc4ccc(O)c5c4[C@@]2(CCN3CC2CC2)[C@H]1O5,log fold change Tl+ flux,F380Y,0.00675 (inactive)
same,log fold change Tl+ flux,F380Y/beta1,-0.0461 (inactive)
same,log fold change Tl+ flux,F380Y/beta2Delta,0.00968 (inactive)
same,log fold change Tl+ flux,F380Y/beta4,-0.0353 (inactive)
same,log fold change Tl+ flux,[8],-0.0199 (inactive)
same,log fold change Tl+ flux,R275C,-0.0442 (inactive)
same,log fold change Tl+ flux,R275C/beta1,0.0294 (inactive)
same,log fold change Tl+ flux,R275C/beta2Delta,-0.0407 (inactive)
same,log fold change Tl+ flux,R275C/beta4,-0.0587 (inactive)
same,log fold change Tl+ flux,R275C/Slo1WT/beta2,0.0463 (inactive)
O=c1ccc2cc(O[C@@H]3O[C@H](CO)[C@@H](O)[C@H](O)[C@H]3O)c(O)cc2o1,rescue above control,[6],-7.81
COc1ccc(C[C@H]2NC[C@H](O)[C@H]2OC(C)=O)cc1,rescue above control,[6],20.1
same,outcome,[9],inactive
same,outcome,[10],inactive
same,fold fluorescence,[5],11.2 [at 188.5 µM] (inactive)
O=c1c2ccccc2[se]n1-c1ccccc1,fluorescence ratio,[1],1 (inactive)
same,inhibition,[2],99.3% (active)
same,inhibition,[3],-0.39% (inactive)
same,fluorescence ratio,[4],1.05 (inactive)
same,z-score,[11],0.167 (inactive)
same,mean signal,[7],217 (inactive)
same,fold fluorescence,[5],9.59 [at 182.4 µM] (inactive)
CC[C@@H](CO)NC(=O)[C@@H]1C=C2c3cccc4[nH]cc(c34)C[C@H]2N(C)C1,rescue above control,[6],4.84
C=C[C@H]1CN2CC[C@H]1C[C@@H]2[C@@H](O)c1ccnc2ccccc12,outcome,[9],inactive
same,outcome,[10],inactive
